U2OS ROS induce: cancer cell ROS induction. U2OS ROS induction, H2DCF-DA fluorescence. ROS induction (% of piperlongumine), % at 10 µM. actives 2% (n = 46,000); in the data active = ROS induction above about 79%, passing the limit was not always enough
A number is an active result; – = inactive. Only a selection was taken, and hits are over-represented in it overall.

SMILES | U2OS ROS induce
CCC(Sc1nc2ccncc2[nH]1)C(=O)N(CC)CC (stereo unspecified) | –
C=C1C(=O)O[C@@H]2/C=C(/C)[C@@H]3C/C=C(/C[C@@H](OC(=O)/C(=C/CO)CO)[C@@H]12)C[C@@](O)(C(C)C)C(=O)O3 | –
Cc1ccc(-c2nnc3c4ccccc4c(C)nn23)cc1S(=O)(=O)NC(C)c1ccccc1 (stereo unspecified) | –
C=C(C)C(=O)O[C@H]1C[C@@]2(C)OC(=CC2=O)/C(COC(C)=O)=C\[C@H]2OC(=O)C(=C)C12 (stereo partly specified) | –
CCc1ccc(NS(=O)(=O)c2c(C)[nH]c(=O)[nH]c2=O)cc1 | –
O=C(NCC1CN(Cc2ccccc2)CCO1)c1ccc(N2CCOCC2)nc1 (stereo unspecified) | –
Cc1cc(=O)oc2c3c(ccc12)O/C(=C/C=C/c1ccccc1)C3=O | –
C=CCN(CC=C)CC(O)Cn1c(-c2ccc(OC)cc2)cc2ccccc21 (stereo unspecified) | –
COCCCNC(=O)[C@]1(Cc2ccccc2CN=[N+]=[N-])N=C(c2ccc(OCCCO)cc2)O[C@@H]1c1ccccc1 | –
COc1ccc(CC(=O)N2CCN(c3ncccn3)CC2)cc1OC | –
O=c1oc2cc(OCc3ccc(Cl)cc3)ccc2c2c1CCC2 | –
COC(=O)c1ccccc1-n1c(N)c(C#N)c(N)c(C#N)c1=S | –
COc1ccc(-c2c(C(F)(F)F)oc3c(CN4CCCC(C)C4)c(O)ccc3c2=O)cc1OC (stereo unspecified) | –
CCc1ccc(NS(=O)(=O)c2ccc3c(c2)SCC(=O)N3)cc1 | –
COc1ccc(S(=O)(=O)Nc2ccc3c(c2)CC(=O)N([C@H](C)CO)C[C@H](C)[C@H](CN(C)Cc2ccc(Oc4ccccc4)cc2)O3)cc1 | –
CN1CCN(CCNC(=O)c2cnn(-c3ccccc3)c2-n2cccc2)CC1 | –
C[C@@H]1CN([C@H](C)CO)C(=O)Cc2cc(NS(=O)(=O)c3ccc(F)cc3)ccc2O[C@@H]1CN(C)Cc1ccc(Oc2ccccc2)cc1 | –
O=C(Nc1cccc(F)c1)C1CCN(c2ncnc3c2sc2cccc(F)c23)CC1 | 111
COc1ccc(C2=NN3COc4ccccc4C3C2)cc1 (stereo unspecified) | –
C[C@H]1CN([C@@H](C)CO)C(=O)c2cc(NC(=O)Nc3cccc4ccccc34)ccc2O[C@H]1CN(C)Cc1ccc2c(c1)OCO2 | –
c1ccc2[nH]c(-c3nc4ccccc4s3)nc2c1 | –
S=C(NCC1COc2ccccc2O1)NC1CCCCC1 (stereo unspecified) | –
C[C@@H]1CCCCO[C@H](CN(C)C(=O)c2ccncc2)[C@@H](C)CN([C@H](C)CO)C(=O)c2cc(NS(=O)(=O)c3ccc(Cl)cc3)ccc2O1 | –
COc1ccc([Si](C)(C)[C@@H]2[C@@H](CCn3cc(CCO)nn3)O[C@]3(C(=O)N(Cc4ccc(N5CCC5=O)cc4)c4ccccc43)[C@H]2C)cc1 | –
Cc1ccc2c(c1)c1nc3ccccc3nc1n2CC(=O)OCc1ccccc1 | –
SMILES | U2OS ROS induce
[N-]=[N+]=NCc1ccccc1C[C@]1(C(=O)N2CCCCC2)N=C(c2ccc(OCCCO)cc2)O[C@H]1c1ccccc1 | 155
COC(=O)c1c(NC(=O)c2ccc(S(=O)(=O)N3CCCCC3C)cc2)sc2c1CCN(C)C2 (stereo unspecified) | –
O=C(Nc1cccc(Cl)c1)Nc1nc(-c2ccc(OC(F)(F)F)cc2)no1 | –
C[C@H](CO)N1C[C@H](C)[C@@H](CN(C)Cc2ccc(Oc3ccccc3)cc2)Oc2c(NC(=O)C3CC3)cccc2C1=O | 84.4
C[C@H](CO)N1C[C@H](C)[C@H](CN(C)C(=O)NC2CCCCC2)Oc2ncc(/C=C/c3ccccc3)cc2C1=O | 109.2
C[C@@H]1CN([C@@H](C)CO)C(=O)c2cc(N(C)C)ccc2O[C@@H]1CN(C)Cc1ccc(-c2ccccc2)cc1 | –
CN(C)c1cc(N=C2CCCN2c2ccccc2)c2ccccc2n1 | –
COc1ccc(C2=NN(S(C)(=O)=O)C(c3ccc(C)cc3)C2)cc1 (stereo unspecified) | –
O=C(N1CCOCC1)[C@]1(CCS(=O)(=O)c2ccccc2)N=C(c2ccc(OCCCO)cc2)O[C@@H]1c1ccccc1 | –
CCc1ccc(C2C3=C(CCCC3=O)Nc3c2c(=O)n(C)c(=O)n3C)cc1 (stereo unspecified) | –
C[C@H]1CN([C@@H](C)CO)C(=O)c2cc(NC(=O)Nc3cccc4ccccc34)ccc2O[C@@H]1CN(C)Cc1ccc2c(c1)OCO2 | 120.1
C[C@H](CO)N1C[C@H](C)[C@H](CN(C)S(=O)(=O)c2cn(C)cn2)Oc2ncc(C#Cc3ccccc3)cc2C1=O | 120
O=C(CCCSc1nc2ccc(Cl)cc2s1)c1ccc(F)cc1 | –
O=C1O[C@@H](c2ccccc2)[C@@H](c2ccccc2)N2[C@@H](c3ccc(OCCO)cc3)[C@]3(C(=O)Nc4ccccc43)[C@@H](C(=O)N3CCN(c4ncccn4)CC3)[C@H]12 | 96.5
C=C(C)C(=O)O[C@H]1[C@H]2C(=C)C(=O)O[C@@H]2C[C@@H](C)[C@@H]2O[C@@H]2C(=O)[C@](C)(O)[C@@H]1OC(=O)C(=C)C | –
Cc1ccc(-n2c(SCC(=O)C(C)(C)C)nnc2-c2ccncc2)cc1 | –
CCn1c(SCC(=O)Nc2ccccc2)nc2ccc(I)cc2c1=O | 109
C[C@H](CO)N1C[C@H](C)[C@@H](CN(C)Cc2ccc(C(F)(F)F)cc2)Oc2ccc(NC(=O)Cc3cn(C)c4ccccc34)cc2C1=O | 108.8
O=C1O[C@H](c2ccccc2)[C@H](c2ccccc2)N2[C@H]1[C@@H](C(=O)N1CCN(c3ncccn3)CC1)[C@]1(C(=O)Nc3ccccc31)[C@H]2c1ccccc1OCCO | 169.9
CCCCc1cc(CCCC)n2nc(-c3ccccc3)cc2n1 | –
COc1ccc(C#Cc2ccc3c(c2)[C@]2(C(=O)N3)[C@H](C(=O)N3CCc4cc(OC)c(OC)cc4C3)[C@H]3C(=O)O[C@H](c4ccccc4)[C@H](c4ccccc4)N3[C@@H]2c2ccccc2OCCO)cc1 | –
NC(=O)C1CCN(C(=O)Cn2ncc3c4ccccc4n(Cc4ccc(F)cc4)c3c2=O)CC1 | –
COc1ccc(-c2cc(CC(C)C)nc(N)c2C#N)cc1 | –
Cc1[nH]c(-c2ccc(F)cc2)cc1C(=O)NC1CCCCC1 | –
O=C(O)CCC(=O)N1N=C(c2c(-c3ccccc3)c3cc(Cl)ccc3[nH]c2=O)CC1c1ccccc1 (stereo unspecified) | –
SMILES | U2OS ROS induce
C[C@H](CO)N1C[C@H](C)[C@H](CN(C)C(=O)Nc2ccc3c(c2)OCO3)Oc2ccc(NC(=O)Nc3cccc4ccccc34)cc2C1=O | 79.0
CC(C)(C)n1ncc2c(=O)n(Cc3cccc4ccccc34)cnc21 | –
Cc1ccccc1-n1c(SCC(=O)c2ccc(Cl)cc2)nc2[nH]ncc2c1=O | –
CCNC(=O)C1CCCN(c2nnc(N3CCCC3=O)s2)C1 (stereo unspecified) | –
Cc1ccccc1OCC(=O)NC1CCCCC1NC(=O)COc1ccccc1C (stereo unspecified) | –
C[C@H](CO)N1C[C@H](C)[C@@H](CN(C)Cc2ccc(-c3ccccc3)cc2)Oc2c(NC(=O)C3CC3)cccc2C1=O | 173.3
C[C@H]1CN([C@@H](C)CO)C(=O)Cc2cc(NC(=O)Nc3ccc(C(F)(F)F)cc3)ccc2O[C@H]1CN(C)S(=O)(=O)c1ccc(F)cc1 | –
COc1cc2c(cc1OC)CN(C(=O)[C@@H]1[C@H]3C(=O)O[C@H](c4ccccc4)[C@H](c4ccccc4)N3[C@H](c3ccccc3OCCO)[C@@]13C(=O)Nc1ccc(C#CC4=CCCCC4)cc13)CC2 | –
C[C@@H]1CN([C@H](C)CO)C(=O)Cc2cc(NS(=O)(=O)c3ccccc3)ccc2O[C@@H]1CN(C)Cc1ccc(Oc2ccccc2)cc1 | –
Cc1ccc(S(=O)(=O)N(C)C[C@H]2Oc3ccc(NC(=O)Nc4ccccc4)cc3CC(=O)N([C@@H](C)CO)C[C@@H]2C)cc1 | 123
Cc1ccc(S(=O)(=O)N(C)C[C@@H]2Oc3ccc(NC(=O)Nc4ccccc4)cc3CC(=O)N([C@H](C)CO)C[C@@H]2C)cc1 | –
CCC(C)NC(=O)c1csc2c1CCCC2 (stereo unspecified) | –

Assay outcomes (PubChem BioAssay)
